Structures are written as SMILES. Results filed as inconclusive are left out. Entries that show only a call come without a potency. The source made the active and inactive calls. Calls come from the whole dose curve; as a rule, active = well fitted cell-killing curve with a large enough effect in the repeat runs; inconclusive = weak or mixed curves, or effect the other way; inactive = flat fitted curve, though single readings scatter.

The assay in a line: qHTS assay to identify small molecule antagonists of the constitutive androstane receptor (CAR) signaling pathway - cell viability counter screen (AID 1224837). Note: nearly all actives have a fitted effect of over 45% in size. Particulars: HepG2-CYP2B6-hCAR viability, CellTiter-Fluor, 23 h, co-treated with 50 nM CITCO; series mostly up to 92.4 µM. The text has this: National Center for Advancing Translational Sciences [NCATS]
NIH Chemical Genomics Center [NCGC]
U.S. Environmental Protection Agency [EPA]
National Institutes of Environmental Health Sciences [NIEHS]
National Toxicology Program [NTP]
U.S. Food and Drug Administration [FDA]
The constitutive androstane receptor (CAR) is a nuclear receptor which regulates multiple drug metabolizing enzymes (DMEs) and transporters. Activating CAR will generally increase the transcription and subsequent translation of CYP2B6 and CYP3A4. These two DMEs represent about 50% of the drug metabolizing potential in the body. When CAR is deactivated, the metabolizing potential in the body will decrease, subsequently increasing the toxicity in the body or lowering the therapeutic potential of a pro-drug. Recently, there have also been studies performed indicating CARs role in energy metabolism and cancer therapy. Therefore, inhibiting CARs activity could have a potential effect on diabetes and cancer. Identifying environmental toxins and compounds which modulate CAR, through the use of the Tox21 10K compound collection, will be an important step in determining the toxicity and potential therapeutic effects these factors will have on the human body. To differentiate true CAR antagonists from cytotoxic substances, the assay is multiplexed with a cell viability assay.
Tox21 Assay Protocol Summary:
A double-stable (hCAR and CYP2B6-2.2kb) transfected cell line, derived from human hepatoma (HepG2) cells, was utilized for the duration of the quantitative high-throughput screens. The HepG2-CYP2B6-hCAR cells were dispensed at 2500 cells/4 uL/well in 1536-well white solid bottom plates using a Multidrop Combi. After the assay plates were incubated at 37 C/5% CO2 for 4 hrs, 23 nL of compounds at 15 concentrations (from 5-48 columns) or positive control (from 1 to 4 columns) were transferred to the assay plates using a Pintool station. One uL of CITCO (final concentration = 50 nM) was added, using a Flying Reagent Dispenser, inside each well. After a 23 hr incubation period at 37 C/5% CO2, 1 uL of CellTiter-Fluor reagent was added into each well of the assay plates using a Flying Reagent Dispenser. The fluorescence intensity in the plates was then measured using a ViewLux plate reader.
(In general: In qHTS, concentration-response curves come from the screen itself.)
Turning to `CCCCCCCCCCCC#N`, the Potency result was “inactive”.

Regarding `Clc1cccc(Cl)c1Cl`, the Potency entry was “inactive”.

Take `COC(=O)c1ccccc1C(=O)OC`: the Potency entry was “inactive”.

Regarding `Cc1ccc(N)cc1Cl`, the Potency entry was “inactive”.

As to `CN1C(=O)CN=C(c2ccccc2)c2cc(Cl)ccc21`, the Potency result is “inactive”.

On to `COc1ccc2c3c1O[C@H]1[C@@H](O)C=C[C@H]4[C@@H](C2)N(C)CC[C@@]341`, for which the Potency result was “inactive”.

`CN(N=O)c1ccccc1`: the Potency entry was “inactive”.

On to `C1CC2OC2CC1C1CO1` (stereo not given), for which the Potency entry is “inactive”.

For `ClCc1cccnc1`, the Potency result is “inactive”.

On to `CCNc1nc(NC(C)(C)C)nc(SC)n1`, for which the Potency entry is “inactive”.

`NCC(O)c1ccc(O)cc1` (stereo not given): the Potency entry is “inactive”.

As for `CC(Br)C(=O)O` (stereo not given), the Potency result is “inactive”.

Take `Clc1ccccc1Cl`: the Potency entry is “inactive”.

Take `c1ccc2c(c1)oc1ccccc12`: the Potency entry is “inactive”.

On to `O=S(=O)(c1ccc(Cl)cc1)c1cc(Cl)c(Cl)cc1Cl`, for which the Potency result was “inactive”.

Turning to `O=[N+]([O-])c1ccc(Oc2ccc(Cl)cc2Cl)cc1`, the Potency result was “inactive”.

As for `Nc1ccc(Cc2ccc(N)cc2)cc1`, the Potency entry was “inactive”.

For the compound `CN=C=S`, the Potency entry was “inactive”.

As for `CCCCCCCCCl`, the Potency result is “inactive”.

Regarding `C=CCO`, the Potency entry is “inactive”.

As for `CN(C)CCO`, the Potency result is “inactive”.

Turning to `COC(=O)c1ccccc1N`, the Potency entry was “inactive”.

With `c1ccc2c(c1)Oc1ccccc1O2`, the Potency result is “inactive”.

With `Cc1ccc(N)cc1N`, the Potency result is “inactive”.

As for `CCC[CH2][Sn]([Cl])([Cl])[Cl]`, the Potency entry is “inactive”.

Take `COCCl`: the Potency result is “inactive”.

As to `Cc1cccc([N+](=O)[O-])c1`, the Potency entry is “inactive”.

Turning to `CCCCOC(=O)c1ccccc1C(=O)OCCCC`, the Potency entry was “inactive”.

For `CCOP(=S)(OCC)SCCSCC`, the Potency result was “inactive”.

Take `c1ccc(-c2ccccc2)cc1`: the Potency entry is “inactive”.

As for `c1cc2c3c(cccc3c1)CC2`, the Potency result was “inactive”.

For `CCCN(CCC)N=O`, the Potency entry is “inactive”.

For the compound `COC(=O)NS(=O)(=O)c1ccc(N)cc1`, the Potency result was “inactive”.

Regarding `C#CC(C)(C)NC(=O)c1cc(Cl)cc(Cl)c1`, the Potency entry was “inactive”.

On to `O=c1n(Cl)c(=O)n(Cl)c(=O)n1Cl`, for which the Potency entry was “inactive”.

For the compound `CC(C)(Cl)Cl`, the Potency result is “inactive”.

Consider `[O-][Cl+2]([O-])O`, for which the Potency result was “inactive”.

Consider `CC(C)NC(=O)N1CC(=O)N(c2cc(Cl)cc(Cl)c2)C1=O`, for which the Potency entry was “inactive”.

As to `CC(C)OC(=O)Nc1ccccc1`, the Potency entry is “inactive”.

As for `Cc1ccc([N+](=O)[O-])cc1C`, the Potency result is “inactive”.

Source of the values: PubChem BioAssay (Tox21).
